Screening results as filed in PubChem.
FMDV inh: antivirals against foot and mouth disease virus; 410,000 compounds, 1.2% hits; FMDV antiviral cell-based qHTS; Potency, µM (top dose mostly 57.9 µM), actives largely listed as inhibitors; calls by dose curve; tested in HEK293T cells; further: read-out not given here; nearly all actives have a fitted effect of over 45% in size
VACV mCherry inh: vaccinia inhibition (mCherry reporter) | Vaccinia virus mCherry reporter infection, fluorescence | Potency, µM (doses to about 36.5 µM), actives largely listed as inhibitors | 310,000 compounds, 0.63% hits; calls by dose curve; tested in A549 cells; further: nearly all actives have a fitted effect of over 35% in size
Giardia FBPA inh: blocks Giardia fructose-bisphosphate aldolase activity. purified Giardia FBPA. Potency, µM (series often up to 59.6 µM), usual class: inhibitors. 290,000 compounds, 0.71% hits; further: nearly all actives have a fitted effect of over 55% in size
Target sequence (A8B2U2 whole entry, looked up): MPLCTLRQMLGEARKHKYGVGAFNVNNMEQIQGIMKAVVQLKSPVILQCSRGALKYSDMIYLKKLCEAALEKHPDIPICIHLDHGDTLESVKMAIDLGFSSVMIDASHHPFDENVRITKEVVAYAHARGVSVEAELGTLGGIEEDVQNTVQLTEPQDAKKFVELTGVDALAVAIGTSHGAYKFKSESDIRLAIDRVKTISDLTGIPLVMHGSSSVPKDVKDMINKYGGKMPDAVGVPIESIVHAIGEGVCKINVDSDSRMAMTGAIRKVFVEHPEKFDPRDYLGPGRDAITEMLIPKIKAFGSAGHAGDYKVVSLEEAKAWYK
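40 nM FBPA preincubated 10 min at RT with compound (up to 57.5 uM final), then substrate plus GAPDH/TPI/NAD/arsenate coupling and diaphorase/resazurin added. Fluorescence read after 20 min at RT, 525/598 nm.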
HCMV antiviral: inhibitors of human cytomegalovirus. HFF cells, HCMV-luciferase reporter, 72 h; stronger effect = lower value. activity change, negative = inhibition, % at 57.5 µM. 410,000 compounds, 4.5% hits; in the data active means activity change below about -60%; inconclusive means no clear call, values can overlap the other calls; inactive means above about -39%
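Human foreskin fibroblasts infected with luciferase-reporter HCMV at MOI 1 PFU/cell, compounds at two doses. Luciferase measured 72 h post infection; normalized to buffer-only basal and Salinomycin (10uM) controls.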
HCV inhibitor: inhibitors of hepatitis C virus infection; Huh7.5.1 HCVcc-Cre infection, luciferase reporter, 44 h; AID 651820; 340,000 compounds, 3.4% hits; Potency, µM (titrated, usually from 41.8 µM), most hits filed as inhibitors
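Whole-lifecycle infectious HCVcc-Cre system; cells 1,000/well, compound then virus (~0.5 moi) added 4 h after plating, 44 h culture. Luciferase read 15 sec following 15 min substrate incubation, room temp.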
Vaccinia Venus: inhibitors of vaccinia virus (Venus reporter) | Vaccinia virus Venus reporter expression, fluorescence | Potency, µM (top dose mostly 36.5 µM), usual class: inhibitors | 330,000 compounds, 0.46% hits | AID 720580; calls by dose curve; tested in A549 cells; further: nearly all actives have a fitted effect of over 30% in size
Hits are given with their value; - = inactive; ? = inconclusive; . = not tested or not shown. Most compounds without a hit are left out; they make up all but 7.5% or so of the library. Unless noted, the call rests on the fitted dose curve; in most records, active means well fitted curve in the direction sought with a large enough effect; inconclusive means small, poorly fitted or top-dose-only effect, or another doubt; inactive means no such curve, though single readings can be large; an effect the other way counts as inactive or inconclusive.

SMILES	FMDV inh	VACV mCherry inh	Giardia FBPA inh	HCMV antiviral	HCV inhibitor	Vaccinia Venus
CCCSc1nc2c(cnn2-c2ccccc2)c(=O)[nH]1	-	-	-	-	-	-
CC[C@H](C)[C@@H]1NC(=O)[C@H]([C@@H](C)CC)NC(=O)[C@@H](CC(C)C)NC(=O)[C@H](Cc2ccccc2)NC(=O)[C@H](Cc2ccccc2)NC(=O)[C@@H]2CCCN2C(=O)[C@@H]2CCCN2C(=O)[C@H](C(C)C)NC(=O)[C@H](CC(C)C)NC1=O	-	-	.	-80	-	?
Cc1cc(C)cc(-n2nnc(-c3nsc(NC(=O)c4ccccc4Cl)n3)c2C)c1	-	-	.	-	.	-
Cc1cccc(CN2C[C@H](Sc3ccccn3)C[C@H]2C(=O)Nc2ccc3sc(C)nc3c2)c1	-	-	.	.	.	-
COc1cccc(NC(=O)C2(C)CCN2C(=O)CC2CCCC2)c1 (centres undefined)	-	-	.	-	.	-
CCN1c2ccccc2N(C)C1(C)c1ccccc1 (centres undefined)	?	-	?	.	-	-
CC1(C)Oc2ccc3ccc(=O)oc3c2[C@@H](O)[C@H]1O	-	-	.	-	3.2µM	-
O=C(Nc1cc(Cl)cc(Cl)c1)c1cc(S(=O)(=O)NC2CCCC2)ccc1F	-	-	.	?	.	?
CSCCC(NC(=O)c1ccccc1Br)C(=O)N1CCN(C/C=C/c2ccccc2)CC1 (centres undefined)	-	.	.	-83	?	.
CCc1nc2ccccc2nc1N1CCN(S(=O)(=O)c2ccccc2)CC1	?	-	-	-68	-	-
C/C(=N\NC(=O)c1n[nH]c2c1CCC2)c1ccco1	-	-	-	-65	-	-
Cc1c(/C=N/NC(=O)c2cccnc2)c2ccccc2n1Cc1ccccc1	14.1µM	-	-	-62.4	11.2µM	-
Cc1nnc(SCC(=O)Nc2ccccc2NC(=O)CSc2nnc(C)s2)s1	-	.	-	-	-	-
Clc1ccc(Cn2cnc3ccccc32)cc1	?	-	-	-70	?	-
COc1ccc(C2CC(=O)c3c([nH]c(C(=O)OC(C)C)c3C)C2)cc1OC (centres undefined)	?	-	-	-	?	-
COc1ccc(/C=N/NC(=O)c2ccc(-c3ccccc3)cc2)cc1O	?	-	-	-60	?	-
CCCOc1ccc(C(=O)Nc2cccc(-c3nc4ccccc4[nH]3)c2)cc1	?	-	.	-88	.	-
CC(=O)O[C@@H]1C(CO[Si](C)(C)C(C)(C)C)=C(Br)C(=O)[C@@H]2O[C@]12C	.	.	-	.	.	.
COc1cc(OC)cc(C(=O)O/N=C(\N)c2ccccn2)c1	-	.	-	-61	?	.
Cc1ccc(NC(=S)N=Nc2c(O)n(C)c3ccc(S(=O)(=O)N4CCOCC4)cc23)cc1	-	-	-	-77	?	-
COc1ccc(-c2cc(C(=O)NNC(=O)c3csc(N4CCOCC4)n3)c3ccccc3n2)cc1	-	-	.	-	?	-
O=C(NCC1(N2CCOCC2)CCCC1)c1cnn(-c2nccc(-c3ccco3)n2)c1C1CC1	-	-	.	.	.	-
Cc1cc(C)cc(NC(=O)c2ccc([N+](=O)[O-])o2)c1	-	?	-	-	?	?
Cc1cc(Br)ccc1SCC(=O)OCC(O)=C(C#N)c1nc2ccccc2[nH]1	-	-	.	-	-	-
CCOC(=O)c1c(C)[nH]c(C)c1C(=O)COC(=O)c1nn(CC)c(=O)c2ccccc12	-	-	.	-	.	-
SMILES	FMDV inh	VACV mCherry inh	Giardia FBPA inh	HCMV antiviral	HCV inhibitor	Vaccinia Venus
C=C(C)C(=O)OC1(C(F)(F)F)Oc2cc(C)ccc2NC1=O (centres undefined)	-	-	-	-95	-	-
COc1ccc2c(c1)c(=O)c(C(=O)c1ccccc1)cn2CC(=O)Nc1ccc2c(c1)OCO2	-	-	.	-103	.	-
CCn1c2ccccc2nc2cc3c(cc21)c(Cl)c(=O)c1ccccc13	-	?	.	-	.	?
CCCSc1ncc(Cl)c(C(=O)Nc2c(C(=O)Nc3ccc(C)cc3)oc3ccccc23)n1	-	-	.	-	.	-
Cc1ccccc1NC(=NCCCN1CC1)Nc1ccccc1C	-	-	.	-77	?	?
COc1ccc(C(=O)Nc2nc3ccccc3[nH]2)cc1	-	-	-	-	-	?
COc1ccc(NC(=O)c2ccc(OC(=S)N(C)c3ccc(OC)cc3)cc2)cc1	-	.	-	-	-	.
COCc1ccc(CN2CCC(C(=O)Nc3cccc(-c4cccc(Cl)c4)c3)CC2)o1	?	?	.	-	10µM	?
CCOc1ccc(-c2nc3c(s2)CCc2onc(-c4ccc(OC)cc4)c2-3)cc1	-	-	.	-60	-	-
Nc1ccc2nc3c(=O)n(CCc4ccccc4)c(=O)[nH]c3nc2c1	-	-	?	-	?	-
O=C(CN1CCN(CCN2C(=O)c3cccc4cccc(c34)C2=O)CC1)c1ccc(F)cc1	-	.	-	-	14.1µM	.
O=C1C(n2ccc3ccccc32)c2ccccc2N1Cc1ccc(Cl)nc1 (centres undefined)	.	.	.	-	.	.
COc1ccc(C(=O)N2CCC3(CC2)CN(CC(C)C)C3)cc1	-	.	-	.	.	.
COC(=O)C1=C(C)NC(C)=C(C(=O)OCCN(C)Cc2ccccc2)C1c1cccc([N+](=O)[O-])c1 (centres undefined)	?	-	-	-	-	-
CCOC(=O)N1CCN(S(=O)(=O)c2ccc(OCC(=O)OC)cc2)CC1	.	-	-	-77.7	-	-
Cc1ccc(-c2cccc(CN3CCN(C4CCN(C(C)C)CC4)C(CCO)C3)c2)o1 (centres undefined)	-	.	-	-	5.01µM	.
COc1ccc(NC(=O)Cn2c(=O)n(CCc3ccccc3)c(=O)c3ccccc32)cc1	-	-	.	-	.	-
COCCn1c(=O)c(-c2cccc(C#N)c2)nc2cnc(N(C)C)nc21	-	.	-	.	.	.
COc1ccc(-c2sc3cc4c(cc3c2C#Cc2ccc(N)cc2)OCO4)cc1	-	?	.	-	?	?
CCCNC(=O)N1N=C(c2ccc(N)cc2)c2cc3c(cc2[C@H]1C)OCO3	-	.	-	.	.	.
O=C(CN1CCOCC1)Nc1ccc(OC(F)(F)F)cc1	-	.	?	-	-	.
COc1ccc(NC(=O)Cn2c(=O)n(Cc3nc(-c4ccccc4)no3)c(=O)c3cc4c(cc32)OCO4)c(OC)c1	-	-	.	-	.	-
O=C(NC1CCCCC1)c1ccccc1NC(=S)NC(=O)C1CCC1	-	-	-	-62	-	-
COC(=O)c1c(-c2ccc(N(C)C)cc2)sc2ccc(OC)cc12	-	?	.	-	?	?
COc1cc2c3c(cccc3c1)C(=O)N(CCN1CCCC1)C2=O	-	?	.	-97.8	.	?
SMILES	FMDV inh	VACV mCherry inh	Giardia FBPA inh	HCMV antiviral	HCV inhibitor	Vaccinia Venus
COc1ccc(-c2[nH]c(-c3cccc(OC)c3)nc2SCC(=O)NCc2ccco2)cc1	-	?	-	-	11µM	-
COc1ccc(N2CCN(CCCNC(=O)c3cc(Nc4ccc(OC)cc4OC)nc4ccccc34)CC2)cc1	22µM	-	.	-	.	-
CCCCCCCCn1cnc2c(N)c(C)c(C)cc21	-	.	-	-	1.6µM	.
O=C(CSc1nc2ccccc2[nH]1)Nc1ccccc1F	.	-	-	-100	-	-
CCc1ccc(/C=C/c2c([N+](=O)[O-])c(=O)n(C)c(=O)n2C)cc1	16µM	.	-	-98	?	.
COC(=O)NC(=S)N1CCOCC1	-	-	-	-	-	-
CCCCNS(=O)(=O)c1ccc2nc(SCC(=O)Nc3ccccc3Cl)[nH]c2c1	-	?	-	-82	13µM	?
